Test [1] addresses CCAAT/enhancer-binding protein beta (Homo sapiens) (UniProt P17676). In words: ATG_C_EBP_CIS: Attagene CIS-FACTORIAL HepG2 Assay for human CCAAT/Enhancer Binding Protein (C/EBP) beta (AID 2282927; active means hit-call score of the fitted dose curve at least 0.9, where 1 is the maximum; inactive means score below 0.9). Conditions: HepG2 Attagene cis-factorial transcription factor reporter; actives raise or lower the signal. In outline:
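Chemical-treated HepG2 cells (24 h) bearing cis-regulated reporter constructs were processed for total RNA, then reverse transcription, PCR amplification, fluorescent primer extension and fragment analysis; gain- and loss-of-signal were fitted against DMSO.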

Test [2] can be described thus: ATG_DR4_LXR_CIS: Attagene CIS-FACTORIAL HepG2 Assay for human Liver X Receptor (LXR), DR4 submotif (AID 2282929; active means hit-call score of the fitted dose curve at least 0.9, where 1 is the maximum; inactive means score below 0.9). Conditions: HepG2 Attagene DR4 cis-reporter, mRNA transcription; actives raise or lower the signal. In short, it runs like this: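 HepG2 cells transiently transfected with cis-promoter-driven multiplexed reporter units (DR4 element) were dosed for 24 h. Reporter mRNA was quantified by RT-PCR, fluorescent primer extension, HpaI digestion and capillary electrophoresis; bidirectional fitting versus DMSO baseline.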

The nature of test [3]: ATG_AP_2_CIS: Attagene CIS-FACTORIAL HepG2 Assay for human Activator Protein 2 (AP-2) (AID 2282932; active means hit-call score of the fitted dose curve at least 0.9, where 1 is the maximum; inactive means score below 0.9). As to conditions: HepG2 AP-2 cis-reporter, Attagene transcription factor profiling; actives raise or lower the signal. In short, it runs like this: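 Assay in transfected HepG2 with promoter-regulated reporters, 24 h incubation after dosing. Signal is reporter mRNA fluorescence (RT-PCR, capillary electrophoresis), analysed for both increases and decreases relative to DMSO controls.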

In test [4] the target is Transcription factor E2F1 (Homo sapiens) (UniProt Q01094). In words: ATG_E2F_CIS: Attagene CIS-FACTORIAL HepG2 Assay for human E2F Transcription Factor 1 (AID 2282935; active means hit-call score of the fitted dose curve at least 0.9, where 1 is the maximum; inactive means score below 0.9). As to conditions: HepG2 Attagene cis-reporter, E2F reporter RNA transcripts; actives raise or lower the signal. In outline: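 In this cis-factorial format, endogenous factor activity drives transfected reporters in HepG2; transcripts collected at 24 h are quantified by fluorescence after RT-PCR and capillary separation.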

Test [5] in a line: ATG_E_Box_CIS: Attagene CIS-FACTORIAL HepG2 Assay for human Enhancer Box (E-box) (AID 2282936; active means hit-call score of the fitted dose curve at least 0.9, where 1 is the maximum; inactive means score below 0.9). As to conditions: HepG2 E-box cis-reporter transcription, actives raise or lower the signal. In outline: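 Measured 24 h post-dosing in HepG2 cells transfected with multiple cis-regulated reporter units, signal being reporter mRNA induction detected by fluorescent RT-PCR with capillary electrophoresis; gain or loss fitted against DMSO.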

Test [6] can be described thus: ATG_M_19_CIS: Attagene CIS-FACTORIAL HepG2 Assay for M19 Transcription Factor (Internal Marker) (AID 2282939; active means hit-call score of the fitted dose curve at least 0.9, where 1 is the maximum; inactive means score below 0.9). As to conditions: HepG2 Attagene CIS-FACTORIAL M19 internal marker reporter; actives raise or lower the signal. In outline: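 Following a 24 h exposure, RNA from transfected HepG2 cells was reverse-transcribed, PCR-amplified with reporter-specific primers, end-labelled with 6-FAM and HpaI-digested before capillary separation. Values represent gain or loss versus DMSO.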

Test [7] in a line: ATG_GLI_CIS: Attagene CIS-FACTORIAL HepG2 Assay for human Zinc Finger Protein GLI1 (AID 2282945; active means hit-call score of the fitted dose curve at least 0.9, where 1 is the maximum; inactive means score below 0.9). As to conditions: HepG2, Attagene cis-factorial reporter mRNA, GLI element; actives raise or lower the signal. In short, it runs like this: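 HepG2 cells transiently transfected with cis-promoter multiplexed reporter units report endogenous transcription factor activity. After 24 h chemical exposure, reporter mRNA was quantified by RT-PCR, 6-FAM labelling, HpaI digestion and capillary electrophoresis, with bidirectional fitting against DMSO.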

Test [8] can be described thus: ATG_ISRE_CIS: Attagene CIS-FACTORIAL HepG2 Assay for human Interferon Regulatory Factor 1 (IRF1) binding to an Interferon-Stimulated Response Element (ISRE) (AID 2282948; active means hit-call score of the fitted dose curve at least 0.9, where 1 is the maximum; inactive means score below 0.9). As to conditions: HepG2 ISRE cis-reporter (Attagene), mRNA transcription readout; actives raise or lower the signal. In short, it runs like this:
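Read-out: fluorescent RT-PCR products resolved by capillary electrophoresis, reporting endogenous transcription factor activity via ISRE-driven reporter mRNA in transfected HepG2 cells dosed for 24 h; gain or loss fitted relative to DMSO.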

The nature of test [9]: ATG_M_32_CIS: Attagene CIS-FACTORIAL HepG2 Assay for M32 Transcription Factor (Internal Marker) (AID 2282949; active means hit-call score of the fitted dose curve at least 0.9, where 1 is the maximum; inactive means score below 0.9;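 further: background control marker of the multiplexed CIS panel rather than a real target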). Conditions: HepG2 Attagene cis-factorial M32 reporter, mRNA; actives raise or lower the signal. In short, it runs like this:
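Using DMSO as baseline, bidirectional curve fits were applied to reporter mRNA signals. These came from transiently transfected HepG2 cells exposed for 24 h, with RNA analysed by RT-PCR, FAM primer extension, HpaI digestion and CE.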

The target of test [10] is Hepatocyte nuclear factor 6 (Homo sapiens) (UniProt Q9UBC0). In words: ATG_HNF6_CIS: Attagene CIS-FACTORIAL HepG2 Assay for human Hepatocyte Nuclear Factor 6 (HNF6) (AID 2282952; active means hit-call score of the fitted dose curve at least 0.9, where 1 is the maximum; inactive means score below 0.9). As to conditions: HepG2 Attagene cis-factorial HNF6 reporter transcription; actives raise or lower the signal. In short, it runs like this: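 Using cis-element reporters in HepG2 liver cells, the assay tracks endogenous factor-driven transcription 24 h post-dosing. Signal comes from 6-FAM-labelled, HpaI-digested RT-PCR fragments, with gain or loss scored against DMSO.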

For test [11], the target named is Heat shock factor protein 1 (Homo sapiens) (UniProt Q00613). As to the kind of experiment: ATG_HSE_CIS: Attagene CIS-FACTORIAL HepG2 Assay for human Heat Shock Transcription Factor 1 (HSE) (AID 2282953; active means hit-call score of the fitted dose curve at least 0.9, where 1 is the maximum; inactive means score below 0.9). As to conditions: HepG2 HSE cis-reporter, Attagene RNA transcription; actives raise or lower the signal. In short, it runs like this: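 After a 24 h incubation with test chemical, transfected HepG2 cells were harvested for RNA; reporter transcripts were measured by RT-PCR and capillary electrophoresis. Values reflect gain or loss of signal relative to DMSO.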

The nature of test [12]: ATG_PXRE_CIS: Attagene CIS-FACTORIAL HepG2 Assay for human Pregnane X Receptor Element (PXRE) (AID 2282957; active means hit-call score of the fitted dose curve at least 0.9, where 1 is the maximum; inactive means score below 0.9). As to conditions: HepG2 Attagene CIS-FACTORIAL PXRE reporter, mRNA; actives raise or lower the signal. In outline: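 Using HepG2 transfected with multiple reporter transcription units, endogenous factor-driven transcription was scored as reporter mRNA after 24 h exposure.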

Test [13] can be described thus: ATG_Sox_CIS: Attagene CIS-FACTORIAL HepG2 Assay for human SRY-box transcription factor (SOX) (AID 2282960; active means hit-call score of the fitted dose curve at least 0.9, where 1 is the maximum; inactive means score below 0.9). Conditions: HepG2 Attagene cis-factorial SOX reporter, mRNA; actives raise or lower the signal. In short, it runs like this:
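HepG2 cells transiently transfected with cis-element-driven multiple reporter transcription units, dosed 24 h; reporter mRNA measured by RT-PCR, FAM labelling, HpaI digestion and capillary electrophoresis. Bidirectional fit versus DMSO baseline.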

Test [14] concerns the target Transcription factor Sp1 (Homo sapiens) (UniProt P08047). In words: ATG_Sp1_CIS: Attagene CIS-FACTORIAL HepG2 Assay for human Specificity Protein 1 (Sp1) (AID 2282961; active means hit-call score of the fitted dose curve at least 0.9, where 1 is the maximum; inactive means score below 0.9). Conditions: HepG2 Sp1 cis-reporter transcription, actives raise or lower the signal. In short, it runs like this: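 HepG2 cells transiently transfected with multiple reporter transcription units driven by cis-regulatory elements; Sp1-responsive reporter mRNA measured 24 h after dosing by RT-PCR and capillary electrophoresis fluorescence, fitted bidirectionally against DMSO baseline.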

Test [15] has as its target Signal transducer and activator of transcription 3 (Homo sapiens) (UniProt P40763). In words: ATG_STAT3_CIS: Attagene CIS-FACTORIAL HepG2 Assay for human Signal Transducer and Activator of Transcription 3 (STAT3) (AID 2282963; active means hit-call score of the fitted dose curve at least 0.9, where 1 is the maximum; inactive means score below 0.9). As to conditions: HepG2, Attagene cis-factorial STAT3 reporter transcription; actives raise or lower the signal. In outline: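 Uses human liver HepG2 transiently carrying cis-regulated reporter transcription units. Following 24 h dosing, reporter mRNA induction was detected by RT-PCR and capillary electrophoresis, analysed bidirectionally versus DMSO.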

A short description of test [16]: ATG_TA_CIS: Attagene CIS-FACTORIAL HepG2 Assay for human TA Basal Promoter (AID 2282964; active means hit-call score of the fitted dose curve at least 0.9, where 1 is the maximum; inactive means score below 0.9). As to conditions: HepG2 Attagene CIS-factorial TA basal promoter reporter; actives raise or lower the signal. In outline: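 Multiplexed mRNA reporter assay, HepG2, 24 h. Reporter cDNA amplified, 6-FAM primer-extended, HpaI-cut, CE-sized; DMSO = negative control and baseline.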

The nature of test [17]: ATG_TCF_b_cat_CIS: Attagene CIS-FACTORIAL HepG2 Assay for human T-Cell-Factor with beta-catenin (TCF/b-cat) (AID 2282965; active means hit-call score of the fitted dose curve at least 0.9, where 1 is the maximum; inactive means score below 0.9). As to conditions: HepG2 TCF/beta-catenin cis-reporter transcription, actives raise or lower the signal. In short, it runs like this: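 In this cis-format system, transfected HepG2 cells report endogenous transcription factor activity. Readout after 24 h exposure is reporter transcript abundance from RT-PCR and capillary electrophoresis, analysed for gain or loss of signal versus DMSO.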

Test [18] in a line: ATG_TAL_CIS: Attagene CIS-FACTORIAL HepG2 Assay for human TAL Basal Promoter (AID 2282966; active means hit-call score of the fitted dose curve at least 0.9, where 1 is the maximum; inactive means score below 0.9;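 further: background control endpoint measuring basal TAL promoter reporter mRNA not a specific factor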). As to conditions: HepG2 Attagene cis-factorial TAL promoter reporter; actives raise or lower the signal. In short, it runs like this: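 After 24 hours of chemical exposure, transfected HepG2 cells yielded RNA that was converted to 6-FAM-labelled, HpaI-digested reporter fragments for capillary electrophoresis. Values derive from bidirectional fitting against DMSO controls.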

Test [19] concerns the target X-box-binding protein 1 (Homo sapiens) (UniProt P17861). In words: ATG_Xbp1_CIS: Attagene CIS-FACTORIAL HepG2 Assay for human X-box Binding Protein 1 (XBP1) (AID 2282972; active means hit-call score of the fitted dose curve at least 0.9, where 1 is the maximum; inactive means score below 0.9). Conditions: HepG2 XBP1 cis-element reporter, Attagene multiplex; actives raise or lower the signal. In outline: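 Read-out: fluorescent reporter mRNA fragments resolved by capillary electrophoresis after RT-PCR. Human HepG2 liver cells carried transfected cis-promoter reporter units and were exposed to chemicals for 24 hours. Gain or loss of signal fitted relative to DMSO baseline.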

Test [20] deals with Androgen receptor (Homo sapiens) (UniProt P10275). In words: ATG_AR_TRANS: Attagene TRANS-FACTORIAL HepG2 Assay for human Androgen Receptor (AR) (AID 2282973). Conditions: HepG2 Attagene TRANS-FACTORIAL AR reporter transcription. In short, it runs like this: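 Steps: transfect HepG2 with multiple GAL4-UAS reporter transcription units (TRANS format, exogenous NR-Gal4 protein); dose 24 h; isolate RNA, reverse-transcribe, PCR-amplify, FAM-label, HpaI-digest; resolve by capillary electrophoresis. Positive direction vs DMSO.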

Records with an inconclusive call do not appear. Active and inactive are the calls of the source. How the source made its calls, unless noted: active means hit-call score of the fitted dose curve at least 0.9, where 1 is the maximum; inconclusive means response in the unintended direction; inactive means score below 0.9.

The values below come from PubChem BioAssay (EPA / NIEHS).

Sequence of Androgen receptor (Homo sapiens) (P10275 whole entry, looked up, the tested form may be a part): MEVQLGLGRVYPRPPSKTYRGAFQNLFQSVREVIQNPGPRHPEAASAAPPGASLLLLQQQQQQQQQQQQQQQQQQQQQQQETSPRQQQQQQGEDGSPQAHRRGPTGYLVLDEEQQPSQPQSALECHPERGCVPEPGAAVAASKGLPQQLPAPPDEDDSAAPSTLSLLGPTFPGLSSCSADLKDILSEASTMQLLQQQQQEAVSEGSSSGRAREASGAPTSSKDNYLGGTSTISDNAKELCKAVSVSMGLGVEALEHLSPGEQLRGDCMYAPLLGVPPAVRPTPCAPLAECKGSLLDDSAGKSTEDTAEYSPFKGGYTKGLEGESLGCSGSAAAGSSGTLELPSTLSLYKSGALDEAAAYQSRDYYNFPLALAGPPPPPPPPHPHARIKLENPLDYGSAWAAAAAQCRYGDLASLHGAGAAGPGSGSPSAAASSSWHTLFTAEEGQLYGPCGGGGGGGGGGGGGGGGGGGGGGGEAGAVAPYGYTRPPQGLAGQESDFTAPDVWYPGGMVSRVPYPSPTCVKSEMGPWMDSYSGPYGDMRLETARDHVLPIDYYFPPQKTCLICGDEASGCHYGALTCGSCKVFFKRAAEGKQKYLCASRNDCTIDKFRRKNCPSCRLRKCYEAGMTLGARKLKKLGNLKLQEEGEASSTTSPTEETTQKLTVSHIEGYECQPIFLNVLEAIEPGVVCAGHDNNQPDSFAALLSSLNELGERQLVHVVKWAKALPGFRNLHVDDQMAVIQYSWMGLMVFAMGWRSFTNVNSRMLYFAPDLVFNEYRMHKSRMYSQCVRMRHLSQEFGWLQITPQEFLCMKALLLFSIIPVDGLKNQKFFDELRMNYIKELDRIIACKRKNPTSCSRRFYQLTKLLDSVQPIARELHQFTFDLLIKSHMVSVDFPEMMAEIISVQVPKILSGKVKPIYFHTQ
Sequence of CCAAT/enhancer-binding protein beta (Homo sapiens) (P17676 whole entry, looked up, the tested form may be a part): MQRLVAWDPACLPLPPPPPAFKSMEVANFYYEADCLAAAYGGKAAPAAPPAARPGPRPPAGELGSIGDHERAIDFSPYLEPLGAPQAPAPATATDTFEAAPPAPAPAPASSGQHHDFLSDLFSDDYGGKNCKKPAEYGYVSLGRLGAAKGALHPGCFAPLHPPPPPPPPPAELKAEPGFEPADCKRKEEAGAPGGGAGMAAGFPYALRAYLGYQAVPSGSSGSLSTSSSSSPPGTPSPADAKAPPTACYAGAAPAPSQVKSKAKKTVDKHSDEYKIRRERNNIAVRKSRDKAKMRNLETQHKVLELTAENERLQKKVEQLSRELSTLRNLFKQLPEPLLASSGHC
Sequence of Transcription factor Sp1 (Homo sapiens) (P08047 whole entry, looked up): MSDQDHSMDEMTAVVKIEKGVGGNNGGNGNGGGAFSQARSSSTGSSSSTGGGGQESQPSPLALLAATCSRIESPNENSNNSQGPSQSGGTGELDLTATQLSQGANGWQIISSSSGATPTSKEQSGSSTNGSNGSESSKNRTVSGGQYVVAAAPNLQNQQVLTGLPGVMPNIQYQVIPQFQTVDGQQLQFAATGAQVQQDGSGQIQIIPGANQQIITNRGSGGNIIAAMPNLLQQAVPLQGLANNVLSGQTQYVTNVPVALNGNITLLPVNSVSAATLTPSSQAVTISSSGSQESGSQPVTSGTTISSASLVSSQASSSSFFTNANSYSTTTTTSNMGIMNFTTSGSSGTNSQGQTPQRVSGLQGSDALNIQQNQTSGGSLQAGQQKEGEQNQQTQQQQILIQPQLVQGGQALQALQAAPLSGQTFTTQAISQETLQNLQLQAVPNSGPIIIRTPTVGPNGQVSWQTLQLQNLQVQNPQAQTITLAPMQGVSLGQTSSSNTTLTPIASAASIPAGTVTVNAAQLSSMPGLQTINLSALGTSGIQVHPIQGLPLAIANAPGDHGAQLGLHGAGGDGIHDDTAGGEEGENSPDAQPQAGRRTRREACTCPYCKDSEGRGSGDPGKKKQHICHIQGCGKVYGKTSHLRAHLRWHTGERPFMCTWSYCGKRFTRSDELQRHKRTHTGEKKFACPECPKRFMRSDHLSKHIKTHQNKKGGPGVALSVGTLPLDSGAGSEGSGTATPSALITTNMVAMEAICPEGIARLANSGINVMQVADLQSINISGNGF
Sequence of X-box-binding protein 1 (Homo sapiens) (P17861 whole entry, looked up, the tested form may be a part): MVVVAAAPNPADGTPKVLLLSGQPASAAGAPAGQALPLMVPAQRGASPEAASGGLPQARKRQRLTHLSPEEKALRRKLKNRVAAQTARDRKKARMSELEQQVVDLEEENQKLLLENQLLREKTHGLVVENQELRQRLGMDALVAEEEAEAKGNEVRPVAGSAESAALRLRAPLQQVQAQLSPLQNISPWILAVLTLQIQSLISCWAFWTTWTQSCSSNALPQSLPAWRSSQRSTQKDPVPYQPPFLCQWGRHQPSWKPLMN
Sequence of Heat shock factor protein 1 (Homo sapiens) (Q00613 whole entry, looked up): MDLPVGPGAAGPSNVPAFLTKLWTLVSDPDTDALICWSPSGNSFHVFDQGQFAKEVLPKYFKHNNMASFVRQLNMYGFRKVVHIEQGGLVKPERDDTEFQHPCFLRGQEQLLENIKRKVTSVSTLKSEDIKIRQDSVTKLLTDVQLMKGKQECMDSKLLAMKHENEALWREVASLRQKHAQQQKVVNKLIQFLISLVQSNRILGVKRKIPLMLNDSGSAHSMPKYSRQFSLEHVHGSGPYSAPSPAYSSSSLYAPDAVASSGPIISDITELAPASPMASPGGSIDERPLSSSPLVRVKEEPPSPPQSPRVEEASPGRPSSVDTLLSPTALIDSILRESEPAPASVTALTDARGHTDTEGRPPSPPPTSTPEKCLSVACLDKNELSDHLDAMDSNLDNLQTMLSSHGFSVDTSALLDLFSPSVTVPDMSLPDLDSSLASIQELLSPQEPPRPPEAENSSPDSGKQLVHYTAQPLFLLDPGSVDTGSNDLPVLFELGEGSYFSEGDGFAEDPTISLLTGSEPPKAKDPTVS
Sequence of Transcription factor E2F1 (Homo sapiens) (Q01094 whole entry, looked up): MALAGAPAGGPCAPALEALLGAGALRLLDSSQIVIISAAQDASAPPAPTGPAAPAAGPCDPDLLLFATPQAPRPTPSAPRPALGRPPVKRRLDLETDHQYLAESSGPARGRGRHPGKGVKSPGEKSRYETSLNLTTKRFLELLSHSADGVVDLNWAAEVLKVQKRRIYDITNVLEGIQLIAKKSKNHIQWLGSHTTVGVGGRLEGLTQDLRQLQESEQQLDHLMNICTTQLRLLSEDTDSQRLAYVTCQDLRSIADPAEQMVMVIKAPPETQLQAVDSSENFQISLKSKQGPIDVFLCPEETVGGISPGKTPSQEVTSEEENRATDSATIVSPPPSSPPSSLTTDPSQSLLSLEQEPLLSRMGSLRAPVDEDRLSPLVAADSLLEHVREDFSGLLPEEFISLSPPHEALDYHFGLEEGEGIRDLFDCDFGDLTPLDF
Sequence of Signal transducer and activator of transcription 3 (Homo sapiens) (P40763 whole entry, looked up): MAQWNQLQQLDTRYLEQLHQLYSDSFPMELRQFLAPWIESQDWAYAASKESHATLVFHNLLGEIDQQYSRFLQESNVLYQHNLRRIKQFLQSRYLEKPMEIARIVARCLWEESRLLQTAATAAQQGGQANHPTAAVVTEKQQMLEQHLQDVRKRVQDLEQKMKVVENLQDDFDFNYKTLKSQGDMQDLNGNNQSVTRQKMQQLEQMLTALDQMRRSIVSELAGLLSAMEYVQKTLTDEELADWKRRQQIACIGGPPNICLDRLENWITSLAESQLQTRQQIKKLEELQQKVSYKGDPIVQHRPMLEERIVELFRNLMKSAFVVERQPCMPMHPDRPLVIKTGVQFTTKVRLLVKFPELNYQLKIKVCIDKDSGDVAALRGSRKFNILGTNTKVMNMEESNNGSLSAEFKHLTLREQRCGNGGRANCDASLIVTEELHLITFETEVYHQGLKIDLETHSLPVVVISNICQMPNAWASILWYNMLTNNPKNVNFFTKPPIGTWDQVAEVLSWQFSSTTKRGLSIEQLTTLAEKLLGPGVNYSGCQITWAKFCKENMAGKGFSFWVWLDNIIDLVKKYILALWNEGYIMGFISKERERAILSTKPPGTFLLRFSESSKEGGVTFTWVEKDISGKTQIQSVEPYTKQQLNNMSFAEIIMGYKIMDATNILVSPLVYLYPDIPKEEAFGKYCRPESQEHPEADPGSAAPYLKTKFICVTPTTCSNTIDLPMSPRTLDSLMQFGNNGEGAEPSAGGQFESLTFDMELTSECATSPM
Sequence of Hepatocyte nuclear factor 6 (Homo sapiens) (Q9UBC0 whole entry, looked up, the tested form may be a part): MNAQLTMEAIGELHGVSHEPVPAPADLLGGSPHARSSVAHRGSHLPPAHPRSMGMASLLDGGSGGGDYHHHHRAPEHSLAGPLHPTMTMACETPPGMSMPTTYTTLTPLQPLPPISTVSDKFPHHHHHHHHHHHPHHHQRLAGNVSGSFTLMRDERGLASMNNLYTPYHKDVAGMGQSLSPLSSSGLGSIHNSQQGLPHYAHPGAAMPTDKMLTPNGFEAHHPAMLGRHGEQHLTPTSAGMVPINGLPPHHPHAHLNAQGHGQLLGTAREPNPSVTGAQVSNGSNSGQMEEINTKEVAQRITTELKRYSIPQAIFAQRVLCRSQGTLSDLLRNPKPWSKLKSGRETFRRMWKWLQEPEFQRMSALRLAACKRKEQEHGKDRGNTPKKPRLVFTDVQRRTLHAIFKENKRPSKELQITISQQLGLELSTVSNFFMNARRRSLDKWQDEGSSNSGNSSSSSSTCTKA

Consider `c1ccc2c(c1)CCCC2`, for which the result in [1], in [2], in test [3], in test [4], in [5] and in [6] was inactive. Further, the outcome in test [7], in test [8], in test [9], in test [10], in [11] and in [12] was inactive. Further, the result in test [13], in test [14], in [15], in test [16], in test [17] and in test [18] was inactive. In test [19], the molecule was classed as inactive.
For the molecule `NCCNc1cccc2ccccc12`, the result in [20] was inactive.
As to `Nc1cc([N+](=O)[O-])ccc1O`, the result in test [20] was inactive.
On to `O=C1OC(=O)C(F)(F)C1(F)F`, for which the result in test [20] was inactive.
The same measure, in the same setting: to `CCc1c(Br)c(Br)c(Br)c(Br)c1Br` belongs “inactive”; to `OCC1CCC(CO)CC1` (stereo not given), “inactive”; to `CCCCC[C@H](O)CC(=O)CCc1ccc(O)c(OC)c1`, “inactive”.
`CC1COC(=O)O1` (stereo not given): in test [20], the result was inactive.
In the case of `N#CCCOCCC#N`, in test [20], the outcome was inactive.
Take `Brc1cc(Br)c(Oc2c(Br)cc(Br)c(Br)c2Br)cc1Br`: the molecule was called inactive in test [20].
`Cc1ccc(S(=O)(=O)OCC(F)(F)C(F)(F)C(F)(F)C(F)(F)C(F)(F)C(F)F)cc1`: the call in test [20] was inactive.
Still for that read-out and setting: to `CCC(CC)CO` belongs “inactive”; to `COCCOCCOCCOCCOC`, “inactive”.
On to `NNC(=O)OCc1ccccc1`, for which the molecule was classed as inactive in test [20].
As to `CCCCCCCCCCCCOCCO`, the molecule was classed as inactive in [20].
Turning to `N=C1C=CC(=C(c2ccc(N)cc2)c2ccc(N)cc2)C=C1`, in [20], the molecule was called inactive.
On to `C[Si]1(C)O[Si](C)(C)O[Si](C)(C)O1`, for which the result in test [20] was inactive.
Same read-out and setting: to `O=C(O)c1cccc(Cl)n1` belongs “inactive”; to `CCc1ccc(C)nc1`, “inactive”.
In the case of `FC(OC(F)(F)C(F)(F)C(F)(F)F)C(F)(F)F` (stereo not given), the molecule was classed as inactive in [20].
As for `CN(C)CCOc1ccc(/C(=C(/CCCl)c2ccccc2)c2ccccc2)cc1`, in test [20], the outcome was inactive.
For `CC1=Nc2ccc3ccccc3c2C1(C)C`, the molecule was called inactive in test [20].
Regarding `COc1cc(CCC(C)=O)ccc1O`, in test [20], the molecule was classed as inactive.
Still for that read-out and setting: to `CC(CC(C)(C)C)CC(C)(C)CC(C)(C)C` (stereo not given) belongs “inactive”; to `C[Si](O[Si](C)(C)C)O[Si](C)(C)C`, “inactive”.
`OCc1cccc(Oc2ccccc2)c1`: in [20], the result was inactive.
Turning to `O=S(=O)(O)C(F)(F)C(F)(F)C(F)(F)C(F)(F)C(F)(F)C(F)(F)C(F)(F)C(F)(F)C(F)(F)C(F)(F)F`, the molecule was classed as inactive in [20].
Turning to `CC(=O)CC(C)C`, the molecule was classed as inactive in [20].
With `CC=C(C)C(C)=O`, the call in test [20] was inactive.
Take `CC1CCC(CO)CC1` (stereo not given): in [20], the molecule was classed as inactive.
As to `CCCCC(CC)COC(=O)/C=C/c1ccc(OC)cc1` (stereo not given), the outcome in test [20] was inactive.
Regarding `CC(=O)N(C)C`, in [20], the call was inactive.
